Measurements: PubChem BioAssay AID1490 (National Center for Advancing Translational Sciences (NCATS), 2009)
Screen size: about 310,000 compounds; about 11,000 (3.5%) were called active. Roughly 4% stayed inconclusive and do not appear here. The full list was thinned out, with actives kept by preference. Values without a mark were called inactive. The call rests on the fitted dose curve; in most records, active means well fitted inhibition curve with a large enough effect; inconclusive means small, poorly fitted or top-dose-only effect, or another doubt; inactive means no such curve, though single readings can be large or run the other way.
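Further: the enzyme is Sfp with the accession as filed and its product quenches rhodamine fluorescence.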
Potency means the concentration at half of the fitted maximal effect.
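Wherever largest response in the series, negative = inhibition is given: 0% = enzyme reaction without inhibitor and -100% = no enzyme wells.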

These molecules were tested against 4'-phosphopantetheinyl transferase ffp (Bacillus subtilis) (UniProt Q9F4F7) (assay: qHTS Assay for Inhibitors of Bacillus subtilis Sfp phosphopantetheinyl transferase (PPTase)). Conditions: Biochemical Sfp PPTase activity.
Outline: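 Fluorescence-quenching assay with 15 nM Sfp, 5 uM rhodamine-CoA and 12.5 uM BHQ-2-labelled ybbR peptide in pH 7.6 Hepes/MgCl2 buffer. Enzyme was pre-incubated with compound for 15 min at room temperature. Rate was taken from the 30-min fluorescence change (525/598 nm).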
For CCOc1ccc(N2C(=O)CC(N(O)c3ccccc3)C2=O)cc1 (stereo not given), the largest response in the series, negative = inhibition was -14.7%.
Cc1ccc(OCc2nc3ccccc3n2C)cc1 was tested, and the largest response in the series, negative = inhibition was 16.9%.
In the case of COc1cc(/C=N/N2CCN(c3ccccc3)CC2)ccc1OC(C)=O, the largest response in the series, negative = inhibition is reported as 16.9%.
In the case of COC(=O)c1cc(S(=O)(=O)N2CCN(c3cc(C)ccc3C)CC2)c[nH]1, the largest response in the series, negative = inhibition is reported as 24.2%.
For O=S(=O)(c1ccccc1)c1nc(Cc2ccccc2)oc1N1CCOCC1, the Potency was 44.7 µM (active).
With O=C(NN1C(=O)C2C(C1=O)C1C=CC2C12CC2)c1ccccc1Cl (stereo not given) the largest response in the series, negative = inhibition was 12.4%.
Cc1nnc(NCCO)c2ccccc12 was tested, and the largest response in the series, negative = inhibition was 13.5%.
Molecule Cc1cc([N+](=O)[O-])c(N2CCC[C@@H]2C(=O)O)c([N+](=O)[O-])c1 has a largest response in the series, negative = inhibition of 0.854%.
Cc1ccc(OCC(=O)Nc2ccc(NC(=O)c3cccs3)cc2)c(C)c1 was tested, and the largest response in the series, negative = inhibition was 29.1%.
COc1ccc(Cn2c(=S)[nH]c3cc(C(=O)N4CCCCC4)ccc3c2=O)cc1 gave a largest response in the series, negative = inhibition of -3.09%.
For COc1cc(C(=S)NCc2ccccc2)cc(Br)c1O, the Potency was 8.91 µM (active).
For COc1ccc(-c2nn(-c3ccccc3)cc2/C=C2/SC(=S)N(CCCC(=O)O)C2=O)c(C)c1, the Potency was 56.2 µM (active).
In the case of COc1ccc(N2CCN(Cc3nnc(-c4ccccc4)o3)CC2)cc1, the largest response in the series, negative = inhibition is reported as 2.63%.
Molecule COc1ccc(C2/C(=C(/O)c3ccc(OC(C)C)cc3)C(=O)C(=O)N2CCCN2CCOCC2)cc1 (stereo not given) has a largest response in the series, negative = inhibition of -22.3%.
CC[C@H](C)[C@H](NC(=O)[C@H](Cc1ccc(O)cc1)NC(=O)[C@@H](NC(=O)[C@H](CCCN=C(N)N)NC(=O)[C@@H](N)CC(=O)O)C(C)C)C(=O)N[C@@H](Cc1cnc[nH]1)C(=O)N1CCC[C@H]1C(=O)N[C@@H](Cc1ccccc1)C(=O)O was tested, and the largest response in the series, negative = inhibition was -1.37%.
CCOC(=O)C1CCCN(S(=O)(=O)c2ccc(-n3cnnn3)c(C)c2)C1 (stereo not given) was tested, and the largest response in the series, negative = inhibition was 13.1%.
In the case of CCc1cccc(C)c1NC(=O)CSc1nnc(-c2ccco2)n1N, the largest response in the series, negative = inhibition is reported as -3.08%.
COc1ccc(N(CC(=O)NCc2ccc(F)cc2)C(=O)CCC(=O)Nc2nccs2)cc1 was tested, and the largest response in the series, negative = inhibition was -11.5%.
CCCn1c(SCC(N)=O)nnc1C(C)C showed a largest response in the series, negative = inhibition of 10.5%.
For CCOC(=O)c1csc(NC(=O)Nc2cccc(OC)c2)n1, the largest response in the series, negative = inhibition was 7.72%.
In the case of CCc1ccc(-c2nn(-c3ccccc3)cc2CSC(=N)N)cc1, the Potency is reported as 39.8 µM (active).
In the case of Cc1ccccc1CN1C[C@@H]2C[C@@H](c3ccc4nsnc4c3)N3CCC[C@@]23C1=O, the largest response in the series, negative = inhibition is reported as 7.31%.
O=C(Nc1nnc(-c2ccccc2F)s1)c1ccccc1F showed a largest response in the series, negative = inhibition of -1.78%.
In the case of Cn1c(CC2Sc3ccccc3NC2=O)nnc1SCC(=O)c1ccc(Cl)cc1 (stereo not given), the Potency is reported as 44.7 µM (active).
For COc1ccc2[nH]c(=O)c(CN(Cc3nnnn3CCc3ccccc3)CC3CCCO3)cc2c1 (stereo not given), the largest response in the series, negative = inhibition was 0.899%.
For S=C(c1ccc(-c2ccccc2)o1)N1CCCCC1, the Potency was 8.91 µM (active).
In the case of O=C(CSc1nc2ccccc2o1)N/N=C/c1ccccc1C(=O)O, the Potency is reported as 44.7 µM (active).
In the case of COc1ccc(C=Nc2cccc3ncccc23)cc1, the largest response in the series, negative = inhibition is reported as -8.45%.
In the case of O=[N+]([O-])c1ccc(O)c(/C=N/Nc2ccccc2[N+](=O)[O-])c1, the largest response in the series, negative = inhibition is reported as -9.69%.
CNc1nc(-c2ccccc2)cc(-c2ccccc2)n1 was tested, and the largest response in the series, negative = inhibition was -1.57%.
CCOC(=O)c1c(-n2cnnn2)sc(C)c1C was tested, and the Potency was 35.5 µM (active).
For C[C@@H](NC(=O)OC(C)(C)C)c1nnc(S(=O)(=O)Cc2ccccc2)o1, the Potency was 22.4 µM (active).
Work on COc1ccc(C(C)C)cc1S(=O)(=O)Nc1ncn[nH]1 yielded a largest response in the series, negative = inhibition of 16.1%.
For O=c1oc(-c2ccco2)nc2sc3c(c12)CCCCC3, the largest response in the series, negative = inhibition was 2.61%.
Work on Cc1nonc1C1CCCN1C(=O)c1cc(COc2cccc(C(F)(F)F)c2)on1 (stereo not given) yielded a largest response in the series, negative = inhibition of 14.2%.
CCOC(=O)N1CCC(N2Cc3cccc(C(=O)Nc4ccc(S(=O)(=O)N(CC)CC)cc4)c3C2=O)CC1 was tested, and the largest response in the series, negative = inhibition was -1.4%.
With O=C(NCc1ccc(Cl)cc1)c1cc2c(nc3sccn32)s1 the Potency was 50.1 µM (active).
CCOc1ccc2nc(NCCNC(=O)C(C)(C)C)c(C)cc2c1 was tested, and the largest response in the series, negative = inhibition was 17.3%.
With O=C(CSc1nnc(-c2cccs2)n1Cc1ccco1)c1ccc2c(c1)OCO2 the Potency was 56.2 µM (active).
For CC(=O)N1CSCC1C(=O)O (stereo not given), the Potency was 20 µM (active).
For COc1ccc2[nH]c(=O)c(CNc3ccc(C)c(C)c3)cc2c1, the Potency was 50.1 µM (active).
For CCOc1ccccc1NS(=O)(=O)c1c[nH]c(C(=O)OC)c1, the largest response in the series, negative = inhibition was 4.59%.
In the case of N#C/C(=C/c1ccc(N2CCOCC2)o1)C(=O)N1CCOCC1, the Potency is reported as 56.2 µM (active).
Work on O=C1OC(/C=C/c2ccccc2)=NC/1=C/c1ccco1 yielded a largest response in the series, negative = inhibition of 12.2%.
For COc1ccc(CNc2nc3c(c(=O)[nH]c(=O)n3C)n2Cc2ccccc2)cc1, the largest response in the series, negative = inhibition was 11.4%.
With CC(=O)c1ccc(S(=O)(=O)NCc2nnnn2-c2ccccc2)cc1 the largest response in the series, negative = inhibition was 25.6%.
With Cc1ccc(C(=O)NC(=S)NCCN2CCOCC2)cc1 the largest response in the series, negative = inhibition was 0.183%.
Work on COc1ccc(-c2nc3c(s2)CCc2onc(-c4ccc(OC)cc4)c2-3)cc1 yielded a largest response in the series, negative = inhibition of 4.62%.
Cn1c(CNC(=O)c2ccccc2F)nnc1SCc1ccc(F)cc1 showed a largest response in the series, negative = inhibition of -14.5%.
O=C(NCCc1ccc(Cl)cc1)c1cccc(N2CCCC2=O)c1 showed a largest response in the series, negative = inhibition of 4.32%.
CCOc1cc(-c2cc(-c3ccc(NC(C)=O)cc3)nc(N)c2C#N)ccc1O gave a largest response in the series, negative = inhibition of 10.7%.
CC(C)NC(=O)c1ccc(Cl)cc1Cl showed a largest response in the series, negative = inhibition of 26.8%.
Cc1cccc(C)c1NC(=O)CSc1nc2c([nH]1)c(=O)n(C)c(=O)n2C showed a largest response in the series, negative = inhibition of -3.14%.
For O=[N+]([O-])c1ccc(N=Cc2c(O)ccc3ccccc23)cc1, the largest response in the series, negative = inhibition was -6.3%.
CS(=O)(=O)c1ccccc1C(=O)Nc1ccc2sccc2c1 was tested, and the largest response in the series, negative = inhibition was 8.96%.
Cc1ccc(CN2CCN(Cc3cn(C)nc3-c3ccccc3)CC2CCO)o1 (stereo not given) was tested, and the largest response in the series, negative = inhibition was 8.78%.
COC(=O)c1c(NC(=O)COc2ccc(Cl)cc2Cl)sc2c1CC(C)(C)NC2(C)C gave a largest response in the series, negative = inhibition of -6.17%.
CC(C)(C)NC(=O)C(c1ccc(Cl)cc1)N(CCO)C(=O)c1snc(C(N)=O)c1N (stereo not given) was tested, and the largest response in the series, negative = inhibition was 3.24%.
COc1cccc(-n2c(=S)sc3c(=O)n(-c4ccccc4C)c(SCC(=O)O)nc32)c1 showed a largest response in the series, negative = inhibition of 4.84%.
For CCOc1ccc(N/C=C/C(=O)c2cc(OC)c(OC)c(OC)c2)cc1, the largest response in the series, negative = inhibition was -7.21%.
In the case of O=S(=O)(c1ccc(F)cc1)N1CCN=C1SCc1cccc(F)c1, the largest response in the series, negative = inhibition is reported as 5.65%.
Work on O=C(CN(Cc1ccc(Br)cc1)S(=O)(=O)c1ccccc1)NCc1ccncc1 yielded a largest response in the series, negative = inhibition of -4.2%.
With Cc1ccc(CNC(=O)C(=O)c2cn(CC(=O)N3CCOCC3)c3ccccc23)cc1 the largest response in the series, negative = inhibition was 6.58%.
COc1cccc(C2/C(=C(/O)c3ccc(F)cc3)C(=O)C(=O)N2CCN(C)C)c1 (stereo not given) showed a largest response in the series, negative = inhibition of -8.12%.
In the case of COc1ccc(-c2oc3ncn(Cc4ccco4)c(=N)c3c2-c2ccc(OC)cc2)cc1, the Potency is reported as 39.8 µM (active).
COc1cc(CN2CCC(C(N)=O)CC2)ccc1OCc1ccccc1 was tested, and the largest response in the series, negative = inhibition was -21.1%.
COc1ccc(Cl)cc1-n1c(=S)sc2c(=O)n(-c3ccc(F)cc3)c(SCC(=O)O)nc21 was tested, and the Potency was 14.1 µM (active).
With Cc1ccccc1NC(=S)NC(=O)Cc1ccc(Cl)cc1 the largest response in the series, negative = inhibition was 1.33%.
With Cc1[nH][nH]c(=O)c1C(c1ccc2c(c1)OCO2)c1c(C)[nH][nH]c1=O the largest response in the series, negative = inhibition was 5.9%.
Work on O=C(Nc1cccc(F)c1)NC1CCCCCCC1 yielded a largest response in the series, negative = inhibition of 8.11%.
Cc1ccc(C(=O)NC23CC4CC(CC(C4)C2)C3)c(Cl)c1 showed a largest response in the series, negative = inhibition of 2.46%.
Work on Cc1ccc(C(=O)CNc2ccc(F)cc2)cc1 yielded a largest response in the series, negative = inhibition of -8.3%.
With CCOc1ccc2nc(NCCNS(=O)(=O)c3ccccc3)c(C#N)cc2c1 the Potency was 79.4 µM (active).
With S=c1[nH]nc(-c2cccnc2)n1/N=C/C(Cl)=C\c1ccccc1 the largest response in the series, negative = inhibition was -12.9%.
Molecule COC(=O)C1(C)C=CC2(CCCCC2)N1C(C)=O (stereo not given) has a largest response in the series, negative = inhibition of -0.895%.
Work on COc1ccc(OCC(=O)Nc2nnc(-c3ccco3)s2)cc1 yielded a largest response in the series, negative = inhibition of -15%.
Oc1cc(O)c2c(c1)OC(c1ccc(O)c(O)c1)C(O)C2 (stereo not given) was tested, and the Potency was 44.7 µM (active).
Molecule CC(C)c1ccc(NC(=S)NNc2ccc(Cl)c(C(=O)O)c2)cc1 has a largest response in the series, negative = inhibition of -24.2%.
In the case of Cc1cccc(C)c1NC(=O)C1CCCN1C(=O)OC(C)(C)C (stereo not given), the largest response in the series, negative = inhibition is reported as 0.244%.
Molecule O=C(NCc1ccccn1)[C@]1(C(F)(F)F)C[C@H](CCc2ccccc2)CCCO1 has a largest response in the series, negative = inhibition of -24.4%.
In the case of COc1ccc(CCNC(=O)CCCCCNC(=O)N2CCn3c2nc2ccccc23)cc1OC, the largest response in the series, negative = inhibition is reported as 4.84%.
In the case of CCc1[nH]nc(C(=O)N2CCCC(CO)(Cc3ccc(F)cc3F)C2)c1C (stereo not given), the largest response in the series, negative = inhibition is reported as 4.7%.
Cc1cc(-c2cccs2)nc(-n2cccc2)n1 was tested, and the largest response in the series, negative = inhibition was 1.03%.
With COCCn1c(C)cc(C2=NNC(=Nc3ccc(F)cc3)SC2)c1C the Potency was 50.1 µM (active).
With Cc1nonc1NC(=O)c1oc2ccccc2c1C the largest response in the series, negative = inhibition was -2.27%.
For Cc1cc(C(F)(F)F)nc(SCC(=O)Nc2nccs2)n1, the largest response in the series, negative = inhibition was -13.1%.
Work on CC(C)CCn1c(=O)c2c(nc3n2CCCN3Cc2ccccc2)n(C)c1=O yielded a largest response in the series, negative = inhibition of 4.31%.
O=S(=O)(NC1CC1)c1ccc(F)c(F)c1 showed a largest response in the series, negative = inhibition of 16.5%.
C#CCOc1ccc(/C=C2/C(=O)NN(c3ccccc3)C2=O)cc1OC gave a largest response in the series, negative = inhibition of 8.7%.
O=C(NCc1ccco1)C(c1ccncc1)N(C(=O)Cn1nnc2ccccc21)c1ccccc1 (stereo not given) showed a largest response in the series, negative = inhibition of 18%.
Molecule CCCn1c(CCNc2nc(-c3ccc(OC)cc3)cs2)nc2ccccc21 has a largest response in the series, negative = inhibition of -0.532%.
COc1ccc(CCNc2nc(-c3cccc(NC(C)=O)c3)cs2)cc1OC gave a largest response in the series, negative = inhibition of -23.9%.
In the case of O=C1COc2ccc(S(=O)(=O)Nc3ccc(OC(F)(F)F)cc3)cc2N1, the largest response in the series, negative = inhibition is reported as 25.6%.
O=c1cc(-c2ccc(O)cc2)oc2c([C@@H]3O[C@H](CO)[C@@H](O)[C@H](O)[C@H]3O)c(O)cc(O)c12 gave a largest response in the series, negative = inhibition of -2.52%.
With Cc1csc(NC(=O)NC2(C(F)(F)F)Oc3ccccc3O2)n1 the Potency was 8.91 µM (active).
